Screens from PubChem BioAssay.
Hits are enriched below; roughly 4.3% of the tested compounds scored in any of these assays.
Bead autofluor = flagged as autofluorescent in microsphere protease counterscreen; hit rate 3.1% among 360,000; compound autofluorescence counterscreen, microsphere flow cytometry; hits give high values; fluorescence intensity (test concentration not listed); AID 624483; in the data active = fluorescence intensity above about 16000; inconclusive = no clear call, values can overlap the other calls
BoNT-A LC inh2 = inhibitors of Botulinum neurotoxin A light chain protease. multiplex microsphere protease substrate cleavage, flow cytometry. inhibition, % at 10 µM. AID 588499. hit rate 0.17% among 360,000; note: plate controls were buffer without enzyme for full effect and enzyme alone for no effect
PfHsp40 rescue = rescue of PfHsp40-mediated yeast toxicity. S. cerevisiae expressing PfHsp40, growth rescue, ATP luminescence. growth rescue, % at 12.5 µM. hit rate 0.68% among 340,000. AID 504582; in the data active = growth rescue above about 28%, passing the limit was not always enough; inconclusive = no clear call, values can overlap the other calls;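 note: yeast W303a lacking pdr1 and pdr3 grown in galactose medium; growth measured after three days at 30 °C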
BoNT F protease = blocks Botulinum neurotoxin F light chain protease | AID 588497 | hit rate 0.22% among 360,000 | inhibition, % at 10 µM | Multiplex microsphere protease cleavage assay, flow cytometry; in the data active = inhibition above about 35%, passing the limit was not always enough; inconclusive = no clear call, values can overlap the other calls; note: plate controls were buffer without enzyme for full effect and enzyme alone for no effect
MazEF act = activators of E. coli MazEF toxin-antitoxin RNase. activation, % at 20 µM. hit rate 0.32% among 350,000. FAM/BHQ RNA-DNA oligo cleavage fluorescence, 5 h. P0AE70; in the data active = activation above about 50%
Anthrax LF prot = anthrax lethal factor protease inhibition. P15917. multiplex microsphere protease cleavage assay, LF. inhibition, % at 10 µM. hit rate 0.12% among 360,000. AID 588501; note: plate controls were buffer without enzyme for full effect and enzyme alone for no effect
Target sequence (P15917 whole entry, looked up): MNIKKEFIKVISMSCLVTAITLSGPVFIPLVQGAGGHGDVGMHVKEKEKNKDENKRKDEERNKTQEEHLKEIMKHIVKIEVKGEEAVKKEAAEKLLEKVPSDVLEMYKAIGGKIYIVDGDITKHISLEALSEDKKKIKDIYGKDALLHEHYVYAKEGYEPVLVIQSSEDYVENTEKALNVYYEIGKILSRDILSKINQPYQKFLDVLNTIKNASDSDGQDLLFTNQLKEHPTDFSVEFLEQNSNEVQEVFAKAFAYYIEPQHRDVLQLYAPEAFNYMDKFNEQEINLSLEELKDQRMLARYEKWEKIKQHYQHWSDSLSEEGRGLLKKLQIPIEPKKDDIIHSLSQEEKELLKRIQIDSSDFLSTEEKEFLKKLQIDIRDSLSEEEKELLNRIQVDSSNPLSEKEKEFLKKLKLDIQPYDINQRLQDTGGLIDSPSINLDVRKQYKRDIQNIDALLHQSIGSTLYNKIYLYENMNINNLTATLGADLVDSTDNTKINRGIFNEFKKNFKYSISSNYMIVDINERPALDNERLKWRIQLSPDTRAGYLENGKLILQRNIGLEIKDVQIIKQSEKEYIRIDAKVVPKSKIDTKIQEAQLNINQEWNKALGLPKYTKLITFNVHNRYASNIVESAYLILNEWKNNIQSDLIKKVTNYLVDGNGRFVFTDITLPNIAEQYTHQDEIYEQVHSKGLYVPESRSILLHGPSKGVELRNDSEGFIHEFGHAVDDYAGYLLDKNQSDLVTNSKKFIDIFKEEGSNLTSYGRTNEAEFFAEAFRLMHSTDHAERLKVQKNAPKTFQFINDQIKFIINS
* hit, by the source's call; ? = inconclusive; / = no result shown. Cut-off read from the data, not from the text of the source, unless noted: active = inhibition above about 30%; inconclusive = no clear call, values can overlap the other calls; inactive = below that.

SMILES | Bead autofluor | BoNT-A LC inh2 | PfHsp40 rescue | BoNT F protease | MazEF act | Anthrax LF prot
CCOc1ccc(S(=O)(=O)n2cnc(C)c2)cc1 | 3746 | -0.2 | -1.4 | ? | 0.0 | -5.2
O=C(Cn1c(=O)cnc2ccccc21)Nc1cccc(S(=O)(=O)N2CCCCC2)c1 | 5445 | 1.1 | -0.6 | 3.9 | 6.8 | -0.5
CCC(=O)c1ccc(OCC(O)CN2CCN(c3ccc(F)cc3)CC2)cc1 (stereo not drawn) | 19445* | 2.7 | -1.1 | 4.9 | 1.1 | -2.4
O=C(CC(c1ccco1)S(=O)(=O)c1ccccc1)c1ccccc1 (stereo not drawn) | 4442 | 0.5 | -0.4 | 0.4 | -10.7 | -3.5
CCCCOc1ccc(-c2cc(C(F)(F)F)c(C#N)c(SCC(=O)O)n2)cc1 | 8301 | 1.4 | -0.4 | 0.1 | -62.3 | 0.4
CCCCOC(=O)C1=C(C)Nc2ncnn2C1c1ccc(OC)c(OC)c1 (stereo not drawn) | 21510* | ? | -0.1 | -8.6 | -3.5 | -1.2
O=C(O)CCNC(=O)CCCn1nnc2ccccc2c1=O | 20247* | -18.8 | -1.0 | -94.8 | 3.9 | -10.9
COc1ccccc1CC(=O)NNC(=O)CN(C)S(=O)(=O)c1ccc(Cl)cc1 | ? | -4.3 | / | 4.1 | 5.5 | -7.2
CCCn1c(SCC(=O)Nc2cc(C)on2)nc2c1c(=O)n(C)c(=O)n2C | 22114* | 0.2 | -1.1 | 3.2 | -3.8 | -3.6
N#CCC1c2ccccc2CCN1C(=O)Nc1cccc(C(F)(F)F)c1 (stereo not drawn) | 11347 | -0.5 | -1.4 | -3.2 | -10.2 | -0.7
CC(c1cccs1)N(Cc1ccco1)C(=O)Nc1ccc(Cl)c(Cl)c1 (stereo not drawn) | 17014* | -2.8 | 2.6 | -6.1 | 1.6 | -5.3
CN1CCN(C(=O)CCCOc2cc(=O)n(C)c3ccccc23)CC1 | 3843 | 1.2 | 0.9 | 4.0 | -12.5 | 4.2
CCOc1ccc(C(C)=O)cc1COC(=O)c1ccccc1C(=O)N(C)Cc1ccccc1 | ? | -3.1 | 96.0* | -8.6 | 0.3 | -1.6
O=C(NC1CC2CCC1C2)c1ccco1 (stereo not drawn) | 3108 | -0.9 | 1.2 | 1.7 | -3.9 | 2.6
c1ccc(Cn2nnnc2-c2ccco2)cc1 | 16264* | 0.3 | 0.5 | -0.3 | 2.5 | 1.5
CCN(CC)c1ccc(C=Nc2ccc(C#N)cc2)c(O)c1 | 2553 | 0.9 | -0.1 | -10.4 | -12.7 | 0.5
Cc1ccc(C(C)NC(=O)Cc2cccs2)cc1C (stereo not drawn) | 5732 | 0.4 | 0.9 | 5.0 | -4.9 | 12.7
COc1cc(/C=N/N2CCN(c3ccccc3OC)CC2)ccc1OC(C)=O | 3650 | -0.2 | 1.4 | ? | -1.6 | 42.2*
CCCCOc1ccc(C(=O)NCC(=O)NNC(=O)C2COc3ccccc3O2)cc1 (stereo not drawn) | ? | 0.3 | 1.9 | 1.8 | -6.8 | 3.6
Cc1cccc(/C(N)=N/OC(=O)Cc2cccs2)c1 | 19950* | 1.8 | 0.3 | 3.8 | -5.1 | -2.5
Cc1ccsc1/C=N/Nc1ccc(F)cc1F | 4025 | -1.8 | 5.2 | ? | 14.2 | 3.3
CN(C(=O)c1cccc(NC(=O)Cc2ccc(NC(=O)C3CCN(C(=O)C4CC4)CC3)cc2)c1)C1CCCCC1 | 3820 | -0.3 | 0.4 | 6.3 | 1.6 | -1.4
O=C1CC(c2ccc(S(=O)(=O)NCCOc3ccccc3)cc2)CN1 (stereo not drawn) | 21883* | 3.1 | 0.9 | 2.0 | -2.7 | -2.2
CN(C)CCNC(=O)c1cc(Br)ccc1Cl | 21132* | -1.1 | 0.0 | -0.4 | 1.5 | -0.1
Cc1cccc(C(=O)O/N=C2\CCSc3ccc(C)cc32)c1 | / | / | 0.8 | / | -3.7 | /
O=C(Nc1ccc2c(c1)OCO2)C1(S(=O)(=O)c2ccc(Cl)cc2)CC1 | 24545* | -3.4 | 1.7 | -7.7 | 1.5 | -3.4
COc1cc2c(=O)n(CCC(=O)NCC3CCCO3)c(=O)n(CC(=O)Nc3ccc(C)cc3C)c2cc1OC (stereo not drawn) | 2963 | -0.2 | 0.0 | -16.7 | 10.5 | 2.9
O=C1/C(=C/c2ccc([N+](=O)[O-])cc2)C=C(c2ccccc2)N1c1ccc(O)cc1 | 22121* | 0.9 | 1.0 | -3.7 | 15.3 | -14.1
Oc1ccc(-c2onc(C(F)(F)F)c2-c2cscn2)c(O)c1 | 2935 | -0.1 | -1.2 | -1.3 | 10.8 | 1.6
NC(N)=Nc1nc2ccccc2o1 | 4561 | -2.6 | -0.5 | ? | -6.4 | 2.7
